AmpC nodet inh – inhibitors of E. coli AmpC beta-lactamase without detergent | Potency, µM (doses to about 28.7 µM), inactives show at the top dose activity change, negative = inhibition | 1.8% of 71,000 active | AmpC nitrocefin hydrolysis, absorbance 480 nm, no detergent | AID 585; further: % of control where 0% means no effect
Target sequence (P00811 whole entry, looked up): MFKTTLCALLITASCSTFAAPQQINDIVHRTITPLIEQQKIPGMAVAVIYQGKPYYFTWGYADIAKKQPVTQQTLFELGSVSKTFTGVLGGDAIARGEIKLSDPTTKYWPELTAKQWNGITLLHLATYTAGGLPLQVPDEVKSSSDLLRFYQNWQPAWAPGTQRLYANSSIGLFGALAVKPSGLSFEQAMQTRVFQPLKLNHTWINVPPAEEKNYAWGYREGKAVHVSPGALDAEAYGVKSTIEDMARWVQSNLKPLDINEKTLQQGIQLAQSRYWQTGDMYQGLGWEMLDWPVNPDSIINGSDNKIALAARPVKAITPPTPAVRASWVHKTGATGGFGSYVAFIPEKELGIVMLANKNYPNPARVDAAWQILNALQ
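AmpC, 20 mM phosphate pH 7.0; 15 min cpd preinc, RT; start with nitrocefin (800 uM stock); A480 kinetic read, 20 s intervals, 4 min. No-enzyme wells = negative control.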
Anthrax LT inh – inhibitors of anthrax lethal toxin internalization; Cells, anthrax lethal toxin internalization, FRET ratio (460/530); Potency, µM (series often up to 40 µM), without a hit: at the top dose activity change, negative = inhibition, usual class: inhibitors; 0.67% of 70,000 active; AID 912; further: on the % scale 0 is the no-effect control and ±100 the full control effect; nearly all actives have a fitted effect of over 50% in size
SmPrx2 inh – blocks S. mansoni peroxiredoxin 2 enzymatic activity; 0.07% of 65,000 active; AID 448; Potency, µM; S. mansoni Prx2 activity coupled to TGR/GSH (TGR is thioredoxin glutathione reductase), NADPH fluorescence loss, qHTS
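Enzyme mix: 100 uM NADPH, 25 nM TGR, 700 uM GSH, 50 nM Prx2 in 100 mM phosphate pH 7.4, 10 mM EDTA, 0.01% Tween-20. 15 min RT with compound; NADPH/GSH added, H2O2 starts reaction; NADPH fluorescence read 8 min.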
AmpC det inh – inhibitors of E. coli AmpC beta-lactamase with detergent; purified AmpC, nitrocefin hydrolysis with detergent; Potency, µM (highest dose often 28.7 µM), inactives show at the top dose activity change, negative = inhibition; P00811; AID 584; 0.09% of 71,000 active; active means well fitted curve in the direction sought with a large enough effect; inconclusive means small, poorly fitted or top-dose-only effect; further: on the % scale 0 is the no-effect control and ±100 the full control effect
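E. coli AmpC (5.3 nM) in 20 mM phosphate pH 7.0 with 0.01% Triton X-100, preincubated 15 min RT with compound; nitrocefin (2 uL of 800 uM stock) hydrolysis followed by 480 nm absorbance every 20 s over 4 min.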
Numbers without * were called inactive; ? = inconclusive; . = no result shown; ! = not active in a repeat; [ ] = dose if it differs, or a comment. Most compounds without a hit are left out; they make up all but 2.6% or so of the library. Unless noted, the call rests on the fitted dose curve. Potency means the concentration at half of the fitted maximal effect.

SMILES	AmpC nodet inh	Anthrax LT inh	SmPrx2 inh	AmpC det inh
CCCCN(CC)S(=O)(=O)c1ccc(C(=O)Nc2nnc(-c3ccccc3Cl)o2)cc1	6.3µM*	11%	>57	-1%
CC(=O)N1CCC2(CC1)CN(Cc1ccccc1)C2	-10%	-3%	>57	0%
CCn1c2ccccc2c2cc(NC(=O)c3ccco3)ccc21	-5%	13µM*	.	8%
CCOC(=O)N1CCN(c2c(N3CCC(N4CCCCC4)CC3)c(=O)c2=O)CC1	4µM*[single pt active]	11%	>57	12%
CS/C(=N\S(=O)(=O)c1cccs1)NC(=O)CSc1nc2ccccc2s1	13µM*	?	>57	-4%
CC1=C(C(=O)NC2CCCCC2C)C2(CCC(C)CC2)OC1=O (stereo not given)	24%	-17%	>57	2%
CCOC(=O)CN1c2ccccc2NC(=O)CC1C (stereo not given)	4µM*[single pt active]	-6%	>57	13%
O=C(O)c1ccc(S(=O)(=O)N(Cl)Cl)cc1	-8%	-5%	.	5%
Cn1nc(C(=O)NCCN2CCOCC2)c2ccccc2c1=O	-6%	-14%	>57	-1%
C=C1CC[C@@H]2O[C@]2(C)CC[C@@H]2[C@H]1CC2(C)C	117%	?	>57	-2%
CCN(CC)CCCCn1c(-c2ccccc2)nc2c(Nc3ccccc3)nc(C)nc21	84%	16µM*	.	15%
N#CS.N=C=S.N=C=S.[Cu].[NH2-].[NH2-].[NH2-].[NH2-].c1ccc2ncccc2c1	0%[5.75 µM]	-16%[8 µM]	>57	-2%[5.75 µM]
CCOC(=O)C1[C@H]2C(=O)N(C(C)c3ccc(OC)cc3)C[C@]23C=C[C@H]1O3 (stereo not given in full)	-11%	?	>57	-2%
O=C1c2ccccc2C(Nc2ccc3c(c2)OCCO3)N1Cc1ccc2c(c1)OCO2 (stereo not given)	4µM*[single pt active]	?	>57	11%
CCn1c2ccccc2c2cc(NC(=O)CSc3nnnn3-c3ccccc3)ccc21	10µM*	.	>57	1%
Cc1ccc(-c2nnn(CC(=O)N(c3cccc(F)c3)C(C(=O)NC3CCCC3)c3ccco3)n2)o1 (stereo not given)	13µM*	-9%	>57	-4%
Cc1cccc(NS(=O)(=O)c2cc(C(=O)OCC(=O)Nc3cc(C)on3)ccc2C)c1	?	-24%	>57	0%
Cc1cc(C)n(-c2ccc(C(=O)OCC(=O)c3ccc(Br)s3)cc2)n1	13µM*[single pt active]	-9%	>57	2%
COc1ccc(C2CC(=O)N3CN(c4ccc(C)c(Cl)c4)CSC3=C2C#N)cc1OC (stereo not given)	6%	6.3µM*	>57	5%
CCOC(=O)C1CCN(c2c(N3CCCC(C(=O)OCC)C3)c(=O)c2=O)CC1 (stereo not given)	15%	?	>57	4%
CN1CCN(c2ncc3nc(-c4ccccc4)c(=O)n(CCC#N)c3n2)CC1	64%	-14%	>57	-3%
CC(=O)N1CCC2(CC1)CN(c1ccccc1)C2	2%	-1%	>57	17%
COc1cccc(-c2csc3nnc(SCC(=O)c4ccc(NC(C)=O)cc4)n23)c1	12%	-8%	>57	-6%
CCOC(=O)N1CCN(c2c(NCCN3CCCCC3CC)c(=O)c2=O)CC1 (stereo not given)	4µM*[single pt active]	-9%	>57	13%
COc1ccc(CCNc2nc(C)nc3c2oc2ccccc23)cc1OC	101%	10µM*	>57	-2%
SMILES	AmpC nodet inh	Anthrax LT inh	SmPrx2 inh	AmpC det inh
O=C(NCCCN1CCCCC1)C1(S(=O)(=O)c2ccc(Cl)cc2)CC1	4µM*[single pt active]	-5%	>57	14%
COc1cccc(C2CC(=O)N3CN(c4cccc(Cl)c4C)CSC3=C2C#N)c1OC (stereo not given)	4µM*[single pt active]	?	.	13%
c1ccc(-c2cccc(N3CC4(CCNCC4)C3)c2)cc1	70%	-13%	>57	0%
O=C1CSC2(CCN(CCCN3c4ccccc4Sc4ccc(Cl)cc43)CC2)N1	69%[5.75 µM]	7%[8 µM]	>57	-5%[5.75 µM]
O=C(CSc1nnc(-c2ccccc2O)o1)Oc1ccc(OCc2ccccc2)cc1	13µM*[single pt active]	-13%	>57	-7%
COc1cc2nc3c(c([Si](C)(C)C(C)(C)C)c2cc1OC)Cn1c-3cccc1=O	145%	-5%	>57	-3%
Oc1c(Cl)c(Cl)cc(Cl)c1Cl	-18%	-5%	.	7%
COc1ccc(S(=O)(=O)c2c(N)n(Cc3ccco3)c3nc4ccccc4nc23)cc1	13µM*	?	>57	-1%
COc1ccc(OC)c(C2CC(=O)N3CN(c4cccc(Cl)c4C)CSC3=C2C#N)c1 (stereo not given)	4µM*[single pt active]	?	>57	12%
Oc1cc(Cl)c(Cl)c(Cl)c1	-17%	13µM*	.	10%
O=C(NCCN1CCCC1)C1(S(=O)(=O)c2ccc(Cl)cc2)CC1	-4%	-1%	>57	-4%
CCc1c(C)nc2cc(-c3ccc(OC)c(OC)c3)nn2c1N1CCCC1	133%	-20%	>57	-4%
COc1ccccc1-c1cc(C(F)(F)F)nc(S(=O)(=O)CCCC(=O)N2CCOCC2)n1	83%	1.6µM*	>57	-2%
COc1ccc(Cn2c(C)nc3c(c2=O)c2nc4ccccc4nc2n3Cc2ccco2)cc1	49%	?	>57	13%
COCCn1c(=O)cnc2cnc(Oc3ccccc3)nc21	6%	-2%	>57	-3%
COc1ccc2nc3c(cc2c1)Cc1ccccc1-3	?	?	>57	22%
COc1ccc(OC)c(C2CC(=O)N3CN(c4cccc(Cl)c4)CSC3=C2C#N)c1 (stereo not given)	-23%	-30%	>57	8%
CCOC(=O)c1ccc(N2CSC3=C(C#N)C(c4cccs4)CC(=O)N3C2)cc1 (stereo not given)	2.5µM*	-19%	>57	7%
O=C1OC(NC(=O)c2ccccc2)C(n2cc(CO)nn2)=C1Cl (stereo not given)	-8%	13µM*	>57	-4%
CC1=C(C(=O)NC(C)C)C2(CCC(C)CC2)OC1=O (stereo not given)	4µM*[single pt active]	-6%	>57	19%
N#C/C(=C\c1ccc(O)c(O)c1)C(=O)NCCCc1ccccc1	0.2µM*!	?	>57	-2%
c1csc(Cc2nc(-c3ccc(-n4cccc4)cc3)no2)c1	13µM*	2%	>57	13%
COc1cccc(-c2cc(N)nn2C(=O)Nc2ccc(Cl)cc2)c1	4µM*[single pt active]	?	>57	14%
Cc1cc(C(=O)CSc2nn(-c3ccccc3)c(=S)s2)c(C)n1Cc1ccco1	13µM*	?	>57	-1%
CCOC(=O)CSCc1nc(-c2ccc(Cl)cc2)oc1C	4µM*[single pt active]	?	>57	25%
Cc1cc(C(=O)CSc2nnc(-c3ccco3)o2)c(C)n1Cc1ccco1	28%	-6%	>57	-3%
CC(C)CN(CC(C)C)c1nnc(N)s1	4µM*[single pt active]	0%	>57	26%
COc1ccc(N2CSC3=C(C#N)C(c4ccc(OC)c(OC)c4)CC(=O)N3C2)c(OC)c1 (stereo not given)	48%	5%	.	3%
